According to PubChem BioAssay AID371 (SRMLSC, 2006):
Hit rate of the full screen: of about 3,300 compounds, about 280 (8.5%) were called active.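 How the source made its calls: active means mean growth inhibition over the two runs of 50% or more; inactive means mean growth inhibition under 50%.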 What follows is part of a selection rich in actives, with near analogues and random picks from the rest.

Experiment: A549 NSCLC cell proliferation inhibitors – ATP luminescence, human non-small cell lung line, primary screen (AID 371);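 further: compound exposure lasted 72 h before the ATP read; 0% = untreated cell signal and 100% = no luminescence left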
Settings: at 10 µM, hits give high values
In the case of Cn1ncc2c(Nc3ccccc3Br)ncnc21, the growth inhibition is reported as 4.98% (inactive).
With CCOC(=O)N1CCN(c2ncnc3c2[nH]c2ccc(OC)cc23)CC1 the growth inhibition was 28.5% (inactive).
With CC(=O)/C(C#N)=C1\NC(=O)C(Cc2ccccc2)S1 (stereo not drawn) the growth inhibition was 56% (active).
In the case of CCOP(=O)(c1ccccc1)c1nc(-c2ccccc2C)oc1N1CCCCC1 (stereo not drawn), the growth inhibition is reported as 90.3% (active).
With O=C(Nc1ncccc1Cl)c1cccc(F)c1 the growth inhibition was 7.47% (inactive).
For CCCC(=O)N1CCN(c2nc(CC(C)C)c3c(c2C#N)CCC3)CC1, the growth inhibition was 53.8% (active).
For COc1ccc(Cn2ccnc2)cc1Br, the growth inhibition was 7.92% (inactive).
In the case of CCC(C(=O)Nc1ncn[nH]1)(C(F)(F)F)C(F)(F)F, the growth inhibition is reported as 2.05% (inactive).
With c1ccc(SCc2nc3ccccc3[nH]2)nc1 the growth inhibition was 6.85% (inactive).
For O=C(Nc1ccccc1)c1cc(N2CCOCC2)nc2ccccc12, the growth inhibition was 8.97% (inactive).
In the case of COc1ccc(C2(CN(C(C)=O)C(C)=O)CCCC2)cc1OC, the growth inhibition is reported as 9.44% (inactive).
In the case of COC(=O)/C(=C1/Oc2cc(C)oc(=O)c2S1)C(F)(F)F, the growth inhibition is reported as 76.1% (active).
In the case of Cc1nc2c(=O)n(C)c(=O)[nH]c2n1Cc1ccccc1, the growth inhibition is reported as 8.92% (inactive).
In the case of Cc1ccsc1C1NC(=O)c2c(sc3c2CCCC3)N1 (stereo not drawn), the growth inhibition is reported as 45.3% (inactive).
For CN1CCN(c2nc3c(c(=O)n(C)c(=O)n3C)n2Cc2cccc3ccccc23)CC1, the growth inhibition was -7.28% (inactive).
In the case of CCOC(=O)c1[nH]c2ccc(OC)cc2c1C, the growth inhibition is reported as 12.4% (inactive).
With Cc1ccc(-c2nn3c(-c4cccc(Cl)c4)nnc3s2)cc1 the growth inhibition was 45% (inactive).
In the case of Cn1c(=O)c2c(nc(Oc3ccc4c(c3)OCO4)n2Cc2ccc(F)cc2)n(C)c1=O, the growth inhibition is reported as 17.7% (inactive).
With COc1cccc(C(=O)Nc2ccc(-c3nnc(-c4ccco4)o3)cc2)c1 the growth inhibition was 23.8% (inactive).
For Cc1cc(=O)n2[nH]cnc2n1, the growth inhibition was 4.42% (inactive).
With COCCCNC(=O)c1c(N)n(/N=C/c2cccs2)c2nc3ccccc3nc12 the growth inhibition was 17% (inactive).
In the case of COc1cccc2c(=O)c(SC(F)(F)C(F)C(F)(F)F)c(C)[nH]c12 (stereo not drawn), the growth inhibition is reported as 46.7% (inactive).
In the case of CCn1cc(C(=O)NCc2ccco2)c(=O)c2cc(F)c(N3CCN(C(=O)c4ccco4)CC3)cc21, the growth inhibition is reported as 59.3% (active).
For Cc1ccc(C(=O)/C=C/Nc2cccc(O)c2)cc1, the growth inhibition was 37.1% (inactive).
In the case of Nc1c2c(nc3ccccc13)N(C1CCCCC1)CC2, the growth inhibition is reported as 38.8% (inactive).
With COc1ccccc1C1/C(=C(/O)c2ccc(C)cc2)C(=O)C(=O)N1CCN1CCOCC1 (stereo not drawn) the growth inhibition was 2.55% (inactive).
For Cn1c(NCC(O)c2ccccc2)nc2c1c(=O)n(Cc1ccc(Cl)c(Cl)c1)c(=O)n2C (stereo not drawn), the growth inhibition was 88% (active).
With C=CCOC(=O)C(C#N)c1nc2ccccc2nc1N1CCC(C(=O)OCC)CC1 (stereo not drawn) the growth inhibition was 45.6% (inactive).
With CCN(CC)CCNC(=O)c1cc(S(C)(=O)=O)ccc1OC the growth inhibition was -4.61% (inactive).
In the case of CCOC(=O)c1cnc(SC2CC(=O)N(c3cccc(OC)c3)C2=O)nc1N (stereo not drawn), the growth inhibition is reported as -4.72% (inactive).
With Cc1ccc(-n2ncc3c(N4CCC(C(N)=O)CC4)ncnc32)c(C)c1 the growth inhibition was 7.75% (inactive).
In the case of CCN1CCc2c(C#N)c(N3CCCCC3)nc(N3CCOCC3)c2C1, the growth inhibition is reported as 4.36% (inactive).
For Cc1cc(=O)oc(C)c1C(=O)N1CCN(Cc2ccc3c(c2)OCO3)CC1, the growth inhibition was 8.78% (inactive).
With Cc1cccc(CN2CCN(C(c3ccccc3)c3ccc(Cl)cc3)CC2)c1 (stereo not drawn) the growth inhibition was 3.35% (inactive).
In the case of CC1(C)Cc2c(sc3c4nnnn4c4nnnn4c23)CO1, the growth inhibition is reported as 62.4% (active).
With CCCSc1nc(O)c(C2OC(=O)c3c2ccc(OC)c3OC)c(=O)n1C (stereo not drawn) the growth inhibition was 3.43% (inactive).
For COc1ccc(CCNc2oc(COc3ccccc3)nc2C#N)cc1, the growth inhibition was 31.8% (inactive).
For CC(C)N1CCc2c(sc(N)c2C#N)C1, the growth inhibition was 17.2% (inactive).
In the case of CCC1CCCCN1c1nc(-c2cccc(OC)c2O)nc2ccccc12 (stereo not drawn), the growth inhibition is reported as 45% (inactive).
For CCC(C)Nc1nc(OC)nc(N(C)C#N)n1 (stereo not drawn), the growth inhibition was -4.98% (inactive).
With CC(=O)Oc1cccc2c1C(=O)c1c(OC(C)=O)cc(C(=O)O)cc1C2=O the growth inhibition was 57.8% (active).
In the case of COc1cc(C)nc(Oc2ccc(=O)n(C)n2)n1, the growth inhibition is reported as -3.96% (inactive).
In the case of CCCCOc1ccc(-c2nnc(N)s2)cc1, the growth inhibition is reported as 21.4% (inactive).
For CCCCCCc1cc2cc(-c3nnc(-c4ccccc4O)o3)c(=O)oc2cc1O, the growth inhibition was 95% (active).
For Cc1oc2cc(O)ccc2c(=O)c1-c1cnn(-c2ccccc2)c1, the growth inhibition was 28.4% (inactive).
With CCCCOc1ccc(C(=O)OC2CC(C)N(C)CC2C)cc1 (stereo not drawn) the growth inhibition was 90% (active).
With O=C(O)CC(SCc1ccc(C(=O)O)o1)C(=O)O (stereo not drawn) the growth inhibition was -5.57% (inactive).
For CCOC(=O)C1=C(C)NC(C)=C(C(=O)OC)C1c1cccc(Cl)c1Cl (stereo not drawn), the growth inhibition was 79.5% (active).
For O=C(NCCc1ccccc1)/C(=N\O)c1ccccc1, the growth inhibition was 10.9% (inactive).
With COc1cc2nc(-c3ccccc3)nc(N3CCCC3)c2cc1OC the growth inhibition was 2.86% (inactive).
In the case of COc1ccc(C(=O)N/C(N)=N/c2nc3ccccc3o2)cc1, the growth inhibition is reported as 28.8% (inactive).
For COc1cccc(N2CCN(C3CC(=O)N(c4cccc(Cl)c4)C3=O)CC2)c1 (stereo not drawn), the growth inhibition was 4.23% (inactive).
In the case of O=C(c1ccc(=O)oc1)N1CCN(C(c2ccccc2)c2ccccc2)CC1, the growth inhibition is reported as 41.2% (inactive).
For CCOC(=O)c1cc2cc(OC)ccc2[nH]1, the growth inhibition was 15.9% (inactive).
With O=C1c2ccccc2-c2onc3ccc(NCc4ccco4)c1c23 the growth inhibition was 50.2% (active).
For Cc1ccc2[nH]c3c(N4CCOCC4)ncnc3c2c1, the growth inhibition was 34.7% (inactive).
With COC(=O)c1ccc(Cn2nnc3c(sc4nc(N5CCOCC5)c5c(c43)CCCC5)c2=O)o1 the growth inhibition was 3.34% (inactive).
With CC(C)(C)C1=Nn2c(nnc2-c2ccco2)SC1 the growth inhibition was 2.63% (inactive).
For C#CCSC1=C(C#N)C(c2cccs2)C(C(=O)OCC)=C(C)N1 (stereo not drawn), the growth inhibition was 47.5% (inactive).
With CC1(C)CC(=O)C(CCCN2C(=O)c3ccccc3C2=O)C(=O)C1 the growth inhibition was 0.69% (inactive).
For COc1ccc(N/C(=N\c2nc(C)cc(C)n2)NC(=O)C(C)C)cc1OC, the growth inhibition was 7.92% (inactive).
For COc1cc(NC2=CC(=O)CC(C)(C)C2)cc(OC)c1OC, the growth inhibition was 3.91% (inactive).
With CN(C)c1ccc(C2C3C(=O)N(c4ccc(C(=O)O)cc4)C(=O)C3ON2c2ccccc2)cc1 (stereo not drawn) the growth inhibition was 4.19% (inactive).
